D2 PAM-1: positive allosteric modulators of human D2 dopamine receptor | P14416 | HEK293 T-REx D2, calcium flux, EC20 dopamine potentiation | potentiation, % at 10 µM | hit rate 0.34% among 340,000;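 active means potentiation over 3 SD above the plate norm, cut at about 30% in these data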; further: 0% is about no effect
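Potentiation of an EC20 dopamine calcium response measured kinetically over 180 s, after a preceding 180 s compound-only read flagging agonists. Cells: inducible Hek293 Trex D2 line, 4000/well, cultured overnight at 30 C before dye loading.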
D2 antag: antagonizes the human D2 dopamine receptor; P14416; HEK293 TREx D2 cells, calcium flux, dopamine EC80; inhibition, % at 10 µM; hit rate 2% among 340,000; AID 485344; in the data active means inhibition above about 30%; inactive means below that, where a call was filed; further: 0% is about no effect
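Read-out: kinetic calcium fluorescence (1 cycle/s) in inducible HEK293 T-REx D2 cells after an EC80 dopamine addition that followed 180 s compound preincubation. Loss of the dopamine response indicates antagonism.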
B2AR arrestin: recruits beta-arrestin to the human beta2-adrenergic receptor; Potency, µM (series often up to 46.1 µM), for inactives: at the highest dose activation, usual class: activators; AID 492947; P07550; hit rate 0.02% among 330,000; beta-arrestin recruitment to beta2AR, cell-based reporter;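 further: potency means the concentration at half of the fitted maximal effect; 0% = DMSO controls and full agonism = EC100 isoproterenol or metaproterenol; nearly all actives have a fitted effect of over 65% in size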
D2 PAM-2: human D2 receptor positive allosteric modulation | DiscoveRx D2 beta-arrestin cells, luminescence, 90 min; 100% = 57 uM dopamine signal | potentiation, % (concentration not given with the values) | P14416 | hit rate 0.23% among 360,000 | AID 624464; in the data active means potentiation above about 50%; inconclusive means mostly about 30% to 49%
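D2 cells co-treated with compound plus 50 nM dopamine (EC20) for 90 min at 37 deg C to detect potentiation. Beta-arrestin recruitment was read as enzyme-fragment luminescence after 1 h at ambient temperature. Full response was set by 57 uM dopamine.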
D2 ag-1: D2 dopamine receptor (human) agonism. P14416. HEK293 T-REx D2 cells, calcium flux agonist mode. hit rate 0.53% among 340,000. activation, % at 2 µM;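 active means activation over 3 SD above normal in the single-dose calcium agonist read, cut at about 30% in these data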; further: 0% is about no effect
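Tetracycline-induced HEK293 Trex cells with D2 receptor force-coupled to calcium signaling, plated overnight at 30 C and loaded with no-wash calcium dye. Calcium flux read kinetically for 180 s after compound addition; responses flag agonists.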
D2 ag-2: activates the human D2 dopamine receptor. DiscoveRx PathHunter D2 beta-arrestin, luminescence, 90 min; 100% = 57 uM dopamine signal. activation, % (concentration not given with the values). hit rate 0.084% among 360,000; in the data active means activation above about 40%; inconclusive means between about 15% and that limit
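Agonist mode: compounds alone added to overnight-plated D2 PathHunter cells for 90 min at 37 C, with 57 uM final dopamine (EC100) defining full response. Beta-arrestin recruitment detected by chemiluminescent reagent, read after 1 h at ambient temperature.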
D3 arrestin ag: confirmation of human D3 dopamine receptor agonists, beta-arrestin. hit rate 4% among 2,300. DiscoveRx D3 beta-arrestin cells, luminescence, 90 min. Potency, µM (highest dose often 76.9 µM), for inactives: at the top dose activation, usual class: activators. shares compounds with D2 ag-1;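 further: potency means the concentration at half of the fitted maximal effect; 100% = dopamine control response; nearly all actives have a fitted effect of over 70% in size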
Target sequence (P35462 whole entry, looked up): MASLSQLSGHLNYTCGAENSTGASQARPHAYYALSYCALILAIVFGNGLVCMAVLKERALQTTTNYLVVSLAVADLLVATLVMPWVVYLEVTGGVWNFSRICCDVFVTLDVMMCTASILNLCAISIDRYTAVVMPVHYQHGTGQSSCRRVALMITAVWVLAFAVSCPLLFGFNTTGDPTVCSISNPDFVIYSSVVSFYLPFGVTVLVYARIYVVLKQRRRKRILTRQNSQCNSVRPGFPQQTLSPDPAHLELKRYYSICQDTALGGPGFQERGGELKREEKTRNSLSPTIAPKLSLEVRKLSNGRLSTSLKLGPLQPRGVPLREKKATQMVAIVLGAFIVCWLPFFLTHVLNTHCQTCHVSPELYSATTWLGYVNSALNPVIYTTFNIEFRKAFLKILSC
D2 ag-3: D2 receptor agonism, beta-arrestin counterscreen; shares compounds with D2 ag-1; DiscoveRx PathHunter D2 beta-arrestin, luminescence, 90 min; response scale: percent relative to full dopamine signal; Potency, µM (titrated, usually from 76.9 µM), for inactives: at the highest dose activation, usual class: activators; hit rate 5.9% among 2,300; AID 720507; further: potency means the concentration at half of the fitted maximal effect; % of control where 0% means no effect; nearly all actives have a fitted effect of over 70% in size
* hit, by the source's call; ? = inconclusive; / = not tested or not shown; ! = not active in a repeat. Shown are actives, neighbours in structure and some others; about 2.4% of the full set was active somewhere. Unless noted, the call rests on the fitted dose curve; in most records, active means well fitted activation curve with a large enough effect; inconclusive means small, poorly fitted or top-dose-only effect; inactive means flat fitted curve, though single readings scatter.

SMILES	D2 PAM-1	D2 antag	B2AR arrestin	D2 PAM-2	D2 ag-1	D2 ag-2	D3 arrestin ag	D2 ag-3
CC(=O)Nc1ccc(SCCN2CC[C@@H](C)CCC2=O)cc1	-5	-2	0%	-4	0	-4	0%	-4%
O=C(NC1CCCCC1)c1cc(C2CC2)nn1-c1ccccc1	/	/	0%	2	/	14	3%	11%
Cc1c(Cl)cccc1NC(=O)COC(=O)Cc1ccsc1	6	0	0%	-1	0	4	/	/
O=C(NCCN1C(=O)S/C(=C\c2cccnc2)C1=O)c1cc(S(=O)(=O)N2CCOCC2)ccc1F	0	-10	0%	-14	1	-4	/	/
Cc1c(NS(=O)(=O)c2ccc(NCC3CCCO3)c([N+](=O)[O-])c2)c(=O)n(-c2ccccc2)n1C (centres undefined)	3	-6	0%	-14	1	-6	/	/
COc1cccc(C(=O)NC2CCCC2)c1	0	-1	0%	-9	0	6	/	/
COc1ccc(/C=C/CN2CCN(CCc3ccccc3)C(CCO)C2)cc1 (centres undefined)	-18	-12	0%	-29	0	-2	/	/
COc1ccccc1CCNC(C)CCc1ccc(O)cc1 (centres undefined)	-18	3	0%	-2	41*	0	?	6%
CCN(CC)CCN(C)C1CCC(c2ccccc2)CC1 (centres undefined)	-18	-7	-1%	-16	46*	-2	-5%	3%
Cc1ccc(-c2nc3cc(N)ccc3o2)cc1Br	4	-8	0%	-8	0	1	/	/
COC(=O)[C@@H](NC(=O)Nc1ccc(S(N)(=O)=O)cc1)C(C)C	-22	3	-2%	-9	69*	-4	-2%	0%
C/C(=N\NC(=O)c1ccc(-c2ccccc2)cc1)C1C(=O)c2ccccc2C1=O	-14	84*	-1%	1	32*	4	2%	-1%
Cc1cc2oc(C(=O)Nc3ccc(S(=O)(=O)Nc4ncccn4)cc3)c(C)c2cc1Cl	8	/	0%	-24	/	-2	/	/
CC[n+]1c(-c2ccc(C)cc2)csc1Nc1c(C)n(C)n(-c2ccccc2)c1=O	-16	52*	-1%	-41	66*	3	1%	24%
Cc1cccc2cc(CNCC3CCCO3)c(Cl)nc12 (centres undefined)	-23	12	0%	-6	45*	8	4%	20%
Cc1ccc(CN2CCN(/N=C/c3ccc(C)s3)CC2)c(C)c1	-4	-22	0%	-31	0	-1	/	/
COc1ccc(/C=N/NC(=O)c2nnn(-c3nonc3N)c2-c2cccc(OC)c2)cc1	22	34*	0%	2	5	2	8%	-1%
COc1ccc(N2CCN(CCCNC(=O)CCC(=O)N3CCOc4ccc(Cl)cc43)CC2)cc1	-27	-4	0%	-39	0	-6	/	/
O=C1C=C(/C=C/c2ccccc2)C[C@@H](c2ccc(F)cc2)C1	-7	-24	-1%	-4	1	-5	-9%	7%
CC(C)OCC(O)CS(=O)(=O)Cc1ccccc1 (centres undefined)	-26	8	0%	-5	58*	-3	-8%	-6%
O=C(CN1CCN(c2ccccc2)CC1)Nc1cccc(C(F)(F)F)c1	-31	21	0%	-21	2	-1	/	/
COc1ccc(CN2CCN(C(=O)c3ccco3)CC2)cc1	-20	87*	0%	65*	87*	77*	?	10µM*
O=[N+]([O-])c1ccc(CN2CCN(c3ncccn3)CC2)cc1	-27	85*	-1%	?	83*	49*	?	18µM*
N#CN/C(=N\S(=O)(=O)c1ccccc1)c1ccccc1	3	-3	0%	1	1	2	/	/
CCCCN(CC)CCCNC(=S)Nc1ccc2nc3n(c(=O)c2c1)CCCCC3	-31	60*	0%	-2	86*	10	-6%	26%
SMILES	D2 PAM-1	D2 antag	B2AR arrestin	D2 PAM-2	D2 ag-1	D2 ag-2	D3 arrestin ag	D2 ag-3
CCOC(=O)CCc1c(C(=O)OCC)[nH]c(CC)c1C(=O)OCc1ccccc1	-2	7	0%	1	0	-7	-3%	-3%
OCCN(Cc1ccccc1)CC1CCCCC1	9	-7	/	-20	1	-3	/	/
COCCn1c(CN2CCN(c3cccc(Cl)c3)CC2)nc2c1c(=O)n(C)c(=O)n2C	-6	3	0%	-8	1	0	/	/
COC(=O)C1CCN(CCCOc2ccc(CN3CCN(c4ccc([N+](=O)[O-])cc4)CC3)cc2)CC1	-15	84*	3%	30	69*	45*	?	?
CN1CCC2(CC1)C1CN(C)CC=C1C(C#N)=C(N)C2(C#N)C#N (centres undefined)	-17	30	0%	3	46*!	14	29%	?
COc1cccc(C(C2=C(O)CC(C)(C)CC2=O)C2C(=O)CC(C)(C)CC2=O)c1 (centres undefined)	5	3	-1%	-1	0	-4	/	/
COc1cccc(-c2c(C(=O)N/N=C/c3cccs3)nnn2-c2nonc2N)c1	23	21	0%	-4	3	-7	-13%	-5%
O=C(OCc1cc(=O)n2nc(C3CC3)sc2n1)c1ccc(F)cc1	21	/	/	/	/	/	/	/
Cc1[nH]c2ccc(F)cc2c1CCN(Cc1cccnc1)C(=S)Nc1ccccc1	-8	11	0%	-9	0	-5	/	/
O=[N+]([O-])c1cccc(CN2CCN(c3ncccn3)CC2)c1	-17	29	-1%	8	75*	?	9%	?
Nc1nc(N)nc(-c2ccccc2-c2nc(N)nc(N)n2)n1	/	/	0%	-6	/	0	/	/
CC(C)(CO)NS(=O)(=O)c1ccc2c(c1)Cc1cc(S(=O)(=O)NC(C)(C)CO)ccc1-2	-3	22	0%	-4	-2	6	13%	3%
CC(C)OCCCNC(=O)CN1C(=O)c2cccnc2Sc2ccccc21	16	/	/	/	-1	/	/	/
O=C1C=C(c2ccc3ccccc3c2)C[C@@H](c2ccc(Cl)cc2)C1	-2	-9	0%	-6	1	0	-11%	-2%

Assay outcomes deposited in PubChem by National Center for Advancing Translational Sciences (NCATS).
